Assay results from the supplement of paper PMC8728848.
This excerpt belongs to a sample that is enriched for the strongest signals.

Assays:
Assay in all cases: glycan array binding signal (z-score within array); higher = stronger binding
Conditions in all cases: glycan notation: IUPAC condensed, linker removed
Gal3S(b1-4)GlcNAc = target: Gal3S(b1-4)GlcNAc
Procedure, shortened: (§1)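 Glycan array data were curated from 3228 arrays in the Consortium for Functional Glycomics database and kept only where the protein sequence was available. Glycan names were converted to IUPAC-condensed notation, and columns mapping to the same glycan were averaged. The binding signal is a within-array Z-score, averaged across arrays of the same protein sequence at different concentrations or buffers and across linkers. Negative Z-scores can be read as non-binding.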

[1] = target: Gal3S(b1-4)[Fuc(a1-3)]Glc6S
Procedure, shortened: as §1

Gal4S(b1-4)GlcNAc = target: Gal4S(b1-4)GlcNAc
Procedure, shortened: as §1

Gal6S(b1-4)Glc6S = target: Gal6S(b1-4)Glc6S
Procedure, shortened: as §1

GalNAc(b1-3)Gal = target: GalNAc(b1-3)Gal
Procedure, shortened: as §1

[2] = target: GalNAc(b1-3)Gal(a1-4)Gal(b1-4)GlcNAc(b1-3)Gal(b1-4)Glc
Procedure, shortened: as §1

GalNAc3S(b1-4)GlcNAc3S = target: GalNAc3S(b1-4)GlcNAc3S
Procedure, shortened: as §1

GalNAc4S6S(b1-4)GlcNAc = target: GalNAc4S6S(b1-4)GlcNAc
Procedure, shortened: as §1

Glc(a1-6)Glc(a1-6)Glc = target: Glc(a1-6)Glc(a1-6)Glc
Procedure, shortened: as §1

GlcA(b1-3)GlcNAc = target: GlcA(b1-3)GlcNAc
Procedure, shortened: as §1

[3] = target: GlcNAc(b1-2)[GlcNAc(b1-4)]Man(a1-3)[GlcNAc(b1-4)][GlcNAc(b1-2)[GlcNAc(b1-6)]Man(a1-6)]Man(b1-4)GlcNAc(b1-4)[Fuc(a1-6)]GlcNAc
Procedure, shortened: as §1

[4] = target: GlcNAc(b1-3)Gal(b1-4)GlcNAc
Procedure, shortened: as §1

[5] = target: GlcNAc(b1-3)Gal(b1-4)GlcNAc(b1-3)Gal(b1-4)GlcNAc(b1-2)Man(a1-3)[GlcNAc(b1-3)Gal(b1-4)GlcNAc(b1-3)Gal(b1-4)GlcNAc(b1-2)Man(a1-6)]Man(b1-4)GlcNAc(b1-4)[Fuc(a1-6)]GlcNAc
Procedure, shortened: as §1

Man(a1-2)Man(a1-3)Man = target: Man(a1-2)Man(a1-3)Man
Procedure, shortened: as §1

[6] = target: Neu5Ac(a2-3)Gal(b1-4)GlcNAc
Procedure, shortened: as §1

[7] = target: Neu5Ac(a2-3)Gal(b1-4)GlcNAc(b1-2)[Neu5Ac(a2-3)Gal(b1-4)GlcNAc(b1-6)]Man(a1-6)[Neu5Ac(a2-3)Gal(b1-4)GlcNAc(b1-2)Man(a1-3)]Man(b1-4)GlcNAc(b1-4)GlcNAc
Procedure, shortened: as §1

[8] = target: Neu5Ac(a2-3)Gal(b1-4)GlcNAc(b1-2)[Neu5Ac(a2-3)Gal(b1-4)GlcNAc(b1-6)]Man(a1-6)[Neu5Ac(a2-3)Gal(b1-4)GlcNAc(b1-2)Man(a1-3)][GlcNAc(b1-4)]Man(b1-4)GlcNAc(b1-4)GlcNAc
Procedure, shortened: as §1

[9] = target: Neu5Ac(a2-3)Gal(b1-4)GlcNAc(b1-3)Gal(b1-4)GlcNAc(b1-2)Man(a1-3)[Neu5Ac(a2-3)Gal(b1-4)GlcNAc(b1-3)Gal(b1-4)GlcNAc(b1-2)Man(a1-6)]Man(b1-4)GlcNAc(b1-4)GlcNAc
Procedure, shortened: as §1

[10] = target: Neu5Ac(a2-3)Gal(b1-4)GlcNAc(b1-6)GalNAc
Procedure, shortened: as §1

[11] = target: Neu5Ac(a2-3)Gal(b1-4)[Fuc(a1-3)]GlcNAc(b1-6)[Gal(b1-3)]GalNAc
Procedure, shortened: as §1

[12] = target: Neu5Ac(a2-3)[Neu5Ac(a2-6)]GalNAc
Procedure, shortened: as §1

Neu5Ac(a2-6)Gal(b1-4)Glc = target: Neu5Ac(a2-6)Gal(b1-4)Glc
Procedure, shortened: as §1

[13] = target: Neu5Ac(a2-6)Gal(b1-4)GlcNAc(b1-2)Man(a1-3)[GlcNAc(b1-4)][Neu5Ac(a2-6)Gal(b1-4)GlcNAc(b1-2)Man(a1-6)]Man(b1-4)GlcNAc(b1-4)GlcNAc
Procedure, shortened: as §1

[14] = target: Neu5Ac(a2-6)Gal(b1-4)GlcNAc(b1-2)Man(a1-3)[Neu5Ac(a2-6)Gal(b1-4)GlcNAc(b1-2)Man(a1-6)]Man(b1-4)GlcNAc(b1-4)GlcNAc
Procedure, shortened: as §1

[15] = target: Neu5Ac(a2-6)Gal(b1-4)GlcNAc(b1-2)Man(a1-6)Man(b1-4)GlcNAc(b1-4)GlcNAc
Procedure, shortened: as §1

[16] = target: Neu5Ac(a2-6)Gal(b1-4)GlcNAc(b1-2)Man(a1-6)[Gal(b1-4)GlcNAc(b1-2)Man(a1-3)]Man(b1-4)GlcNAc(b1-4)GlcNAc
Procedure, shortened: as §1

[17] = target: Neu5Ac(a2-6)Gal(b1-4)GlcNAc(b1-2)Man(a1-6)[GlcNAc(b1-2)Man(a1-3)]Man(b1-4)GlcNAc(b1-4)GlcNAc
Procedure, shortened: as §1

[18] = target: Neu5Ac(a2-6)Gal(b1-4)GlcNAc(b1-3)Gal(b1-4)GlcNAc(b1-6)[Gal(b1-3)]GalNAc
Procedure, shortened: as §1

[19] = target: Neu5Ac(a2-6)GlcNAc(b1-4)GlcNAc(b1-4)GlcNAc
Procedure, shortened: as §1

[20] = target: Neu5Ac(a2-8)Neu5Ac(a2-3)Gal(b1-4)GlcNAc
Procedure, shortened: as §1

[21] = target: Neu5Ac(a2-8)Neu5Ac(a2-3)[GalNAc(b1-4)]Gal(b1-4)Glc
Procedure, shortened: as §1

[22] = target: Neu5Gc(a2-3)Gal(b1-4)GlcNAc(b1-3)Gal(b1-4)GlcNAc(b1-2)Man(a1-3)[Neu5Gc(a2-3)Gal(b1-4)GlcNAc(b1-3)Gal(b1-4)GlcNAc(b1-2)Man(a1-6)]Man(b1-4)GlcNAc(b1-4)GlcNAc
Procedure, shortened: as §1

B1: FimA-N2 (Actinomyces oris) (protein)
chain: MHHHHHHSSGVDLGTENLYFQSNAWIYDVNVYPKNEAIDVDKTIQAQKLNGYGVGSLIKFPVESTAPTLDAKSFYKYFQLKDTLDERLSEVTATDVSLEGTPLQPTDYKVETKQQTVTVTFTAEGLKKIKAAPGKKVSAVFQGKVTKAGNGAITNRAQVISDTLYAEQPPTPETPPTDPENPPTSDEVISRWGDLSIKKVDTHQQGQTKA
Gal3S(b1-4)GlcNAc
  glycan array binding signal (z-score): 2.69
[1]
  glycan array binding signal (z-score): 3.08
Gal4S(b1-4)GlcNAc
  glycan array binding signal (z-score): 3.9
Gal6S(b1-4)Glc6S
  glycan array binding signal (z-score): -0.257
GalNAc(b1-3)Gal
  glycan array binding signal (z-score): 2.41
[2]
  glycan array binding signal (z-score): 1.53
GalNAc3S(b1-4)GlcNAc3S
  glycan array binding signal (z-score): 0.248
GalNAc4S6S(b1-4)GlcNAc
  glycan array binding signal (z-score): -0.331
Glc(a1-6)Glc(a1-6)Glc
  glycan array binding signal (z-score): -0.88
GlcA(b1-3)GlcNAc
  glycan array binding signal (z-score): 0.654
[3]
  glycan array binding signal (z-score): -0.355
[4]
  glycan array binding signal (z-score): 0.299
[5]
  glycan array binding signal (z-score): -0.07
Man(a1-2)Man(a1-3)Man
  glycan array binding signal (z-score): 0.075
[6]
  glycan array binding signal (z-score): -0.301
[7]
  glycan array binding signal (z-score): -0.853
[8]
  glycan array binding signal (z-score): -0.874
[9]
  glycan array binding signal (z-score): -0.355
[10]
  glycan array binding signal (z-score): 1.38
[11]
  glycan array binding signal (z-score): 1.73
[12]
  glycan array binding signal (z-score): -1.07
Neu5Ac(a2-6)Gal(b1-4)Glc
  glycan array binding signal (z-score): 0.148
[13]
  glycan array binding signal (z-score): -1.7
[14]
  glycan array binding signal (z-score): 0.297
[15]
  glycan array binding signal (z-score): -0.759
[16]
  glycan array binding signal (z-score): -1.01
[17]
  glycan array binding signal (z-score): 0.589
[18]
  glycan array binding signal (z-score): -0.597
[19]
  glycan array binding signal (z-score): 0.675
[20]
  glycan array binding signal (z-score): -0.815
[21]
  glycan array binding signal (z-score): -1.37
[22]
  glycan array binding signal (z-score): -0.144
